Assay outcomes (PubChem BioAssay)
ATG4B inhibitor: inhibitors of human ATG4B cysteine protease; Q9Y4P1; ATG4B cleavage of LC3-PLA2, NBD-HPC fluorescence, 1 h; inhibition, % at 8.33 µM; 0.51% of 340,000 active; in the data active = inhibition above about 40%
Target sequence (Q9Y4P1 whole entry, looked up): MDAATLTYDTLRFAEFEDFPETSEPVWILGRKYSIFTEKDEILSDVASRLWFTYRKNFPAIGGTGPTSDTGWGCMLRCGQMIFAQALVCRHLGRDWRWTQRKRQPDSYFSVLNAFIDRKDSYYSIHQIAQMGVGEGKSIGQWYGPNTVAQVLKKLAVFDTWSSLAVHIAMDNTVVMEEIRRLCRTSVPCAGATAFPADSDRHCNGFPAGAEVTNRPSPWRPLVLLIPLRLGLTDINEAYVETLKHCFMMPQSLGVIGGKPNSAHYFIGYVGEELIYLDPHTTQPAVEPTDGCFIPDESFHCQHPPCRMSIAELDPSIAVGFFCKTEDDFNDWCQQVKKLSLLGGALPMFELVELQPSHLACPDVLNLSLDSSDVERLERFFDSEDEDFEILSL
MPTP inh: blocks calcium-induced mitochondrial swelling; isolated mouse mitochondria, Ca2+ swelling absorbance, 30 min; inhibition, % at 10 µM; 1.4% of 360,000 active; AID 602449;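 active = inhibition of 50% or more, scaled per plate between neutral and stimulator controls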;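 also: 0% = DMSO wells given calcium and 100% = 1 mM EGTA wells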
SKN-1 inh: blocks SKN-1 activity in C. elegans; C. elegans VP596 Pgst-4::GFP/RFP ratio, acrylamide-induced, 24 h; inhibition, % at 21.8 µM; 0.49% of 360,000 active; AID 624304;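 active = interference check ratio from 0.5 to 1.5 plus GFP to RFP signal ratio inhibition reaching or exceeding a fixed threshold, cut at about 30% in these data, passing the limit was not always enough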
CFTR F508del cor: CFTR F508del correction in bronchial cells; 0.36% of 350,000 active; activity (quench increase), % at 7.58 µM; AID 720511; CFBE cells, YFP halide quenching; stimulated with forskolin plus potentiator P3; % fluorescence drop versus neutral controls;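 active = mean added fluorescence quench of at least 8% versus neutral control, with both replicates also reaching 8%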;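 also: cells transiently co-express mutant CFTR-F508del with the halide-sensitive YFP; corrector assay measuring rescue of mutant channel to the surface after 24 h compound exposure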
CendR NRP1 mod: modulators of CendR peptide binding to human neuropilin-1; FAM-RPARPAR peptide binding to NRP-1, fluorescence polarization; inhibition, % at 25 µM; 0.85% of 360,000 active;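 active = inhibition or corrected inhibition above about 18%, plus a signal ratio from 0.5 to 1.5, limit read from the data, passing the limit was not always enough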
ATG4B confirm: ATG4B (human) inhibition, single-dose confirmed; shares compounds with ATG4B inhibitor; ATG4B protease fluorescent substrate cleavage assay; inhibition, % at 8.33 µM; 92% of 320 active; in the data active = inhibition above about 39%
PLA2 counter: PLA2 (human) inhibition in ATG4B counter-screen; shares compounds with ATG4B inhibitor; purified PLA2, NBD-C6-HPC fluorescence, 45 min; inhibition, % at 8.33 µM; 66% of 1,600 active; AID 588402; in the data active = inhibition above about 50%
Target sequence (P04054 whole entry, looked up): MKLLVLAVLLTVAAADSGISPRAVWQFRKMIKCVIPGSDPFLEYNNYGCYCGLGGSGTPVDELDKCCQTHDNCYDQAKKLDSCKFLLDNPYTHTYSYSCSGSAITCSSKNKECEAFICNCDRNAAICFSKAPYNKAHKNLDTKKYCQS
* hit, by the source's call; . = not tested or not shown. Shown are actives, neighbours in structure and some others; about 2.7% of the full set was active somewhere.

SMILES	ATG4B inhibitor	MPTP inh	SKN-1 inh	CFTR F508del cor	CendR NRP1 mod	PLA2 counter	others
S=C(Nc1ccc(Cl)cc1Cl)Nc1ccccc1Oc1ccccc1	71.6*	34.2	-0.4	.	3.1	79.2*
N#CCCN(C(=O)COC(=O)c1ccc2c(c1)OCO2)c1ccccc1	-0.1	-1.5	11.3	0.2	4.3	.
O=C(COc1ccccc1[N+](=O)[O-])Nc1ccccc1N1CCCC1	49.7*	5.7	4.3	-3.3	5.2	57.6*
c1ccc(-c2ccccc2-c2nc(-c3ccncc3)no2)cc1	-3.6	0.6	-22.2	.	4.7	.
Cc1ccc(S(=O)(=O)Nc2ccc3c(c2)C(=O)N([C@@H](C)CO)C[C@H](C)[C@@H](CN(C)Cc2ccc(Cl)c(Cl)c2)OCCCC[C@H](C)O3)cc1	.	.	.	2.5	.	.
O=C(Nc1ccc(NC(=O)C2CC2)nc1)c1ccccn1	-12.8	1.0	9.0	.	-6.7	.
CC(C)(C)C(=O)Nc1nnc(CSCc2ccccc2F)s1	40.4*	-0.4	-3.9	.	-1.4	39.8	ATG4B confirm=58.7*
Cc1cc(/C=C2\C(=N)N3C(SCc4ccccc4)=NSC3=NC2=O)c(C)n1Cc1ccccc1	6.0	16.2	5.0	.	-4.4	.
COc1ccccc1OCC(=O)Sc1ccc(C)cc1	10.7	-1.0	-1.5	.	-8.5	.
C[C@@H]1CCCCO[C@@H](CN(C)C(=O)CCC(F)(F)F)[C@H](C)CN([C@@H](C)CO)C(=O)c2cc(NS(=O)(=O)c3ccc(F)cc3)ccc2O1	.	.	.	-2.2	.	.
O=C(NCC1CC1)c1cc(-c2ccccc2)nn1CC1CC(c2cccc([N+](=O)[O-])c2)=NO1 (stereo not drawn)	8.7	0.4	21.7	2.4	16.5	.
CN(C)c1ccc(C=C2C=Cc3ccccc32)cc1	8.1	2.7	2.9	4.2	-12.4	.
CCCCCCCOC(=O)C[N+](C)(C)CCOC1CC2CCC1(C)C2(C)C (stereo not drawn)	52.7*	16.7	1.6	1.1	5.0	41.0	ATG4B confirm=47.8*
Cn1c(-c2ccc3c(c2)OCO3)cnc1NCc1cccc(Cl)c1	52.4*	2.9	-2.3	.	0.1	57.6*
C/C=C/c1ccc([C@H]2[C@@H](CO)N(C(=O)C3CCC3)[C@H]2CNC(=O)CN(C)C)cc1	.	.	.	2.2	.	.
Cc1c(Cl)cccc1NC(=O)Nc1cc(C(C)(C)C)on1	77.6*	-0.7	6.2	-1.2	-4.0	83.7*
O=C(C[C@H]1C[C@@H]2c3cc(NC(=O)NC4CCCCC4)ccc3O[C@@H]2[C@H](CO)O1)NCCc1ccccc1	.	.	.	-1.6	.	.
Cc1ccc(-n2cccc2/C=C2/C(=N)N3C(=NC2=O)SN=C3S(C)(=O)=O)cc1Cl	65.0*	26.1	17.4	.	-99.2	51.9*
COc1ccccc1C#Cc1ccc([C@H]2[C@@H](CO)N3CCCCN(CCC(F)(F)F)C[C@@H]23)cc1	.	.	.	0.8	.	.
CCC(C)(C)C1CCc2c(sc(NC(=O)c3ccccc3C(=O)O)c2C#N)C1 (stereo not drawn)	71.3*	29.4	-13.8	0.1	-60.0	87.5*
C=CCN1C(c2ccc(Br)cc2)=CS/C1=C(/C#N)c1nnc(N2CCOCC2)n1-c1ccccc1	61.4*	3.4	-0.8	0.2	20.5	69.9*
Fc1ccc(NCc2ccccc2F)cc1Cl	41.5*	3.3	16.2	0.7	2.9	28.8	ATG4B confirm=68.5*
CCCCOc1ccc(C(=S)N2CCC(C(N)=O)CC2)cc1	81.5*	-0.1	-7.5	3.5	7.9	83.6*
COCc1ccc(C(=O)N2CCCC(Nc3ccc(C(C)C)cc3)C2)o1 (stereo not drawn)	53.2*	-1.9	-10.5	1.1	2.6	59.0*
Nc1ccn(CC(=O)NCc2ccccn2)c(=O)n1	-3.6	-2.6	16.9	-1.8	0.0	.
SMILES	ATG4B inhibitor	MPTP inh	SKN-1 inh	CFTR F508del cor	CendR NRP1 mod	PLA2 counter	others
COc1ccc(-c2csc(NC(=O)c3ccc(C(C)(C)C)cc3)c2C(=O)O)cc1	47.4*	.	.	.	.	52.5*
Cc1cccc(C)c1N1CCN(C(=O)Nc2ccc3c(c2)OCCO3)CC1	44.1*	5.3	5.1	.	-5.1	62.5*
O=c1c2ccccc2nc(/C=C/c2ccc(O)cc2)n1CCc1ccccc1	47.9*	-14.8	10.3	.	-6.5	47.8	ATG4B confirm=72.0*
C[C@H](CO)N1C[C@H](C)[C@H](CN(C)Cc2ccc3c(c2)OCO3)Oc2c(NC(=O)c3nc4ccccc4s3)cccc2C1=O	.	.	.	0.1	.	.
S=c1[nH]nc(-c2ccccc2)n1/N=C/c1ccc(-c2ccccc2Cl)o1	41.7*	9.0	3.9	.	-20.1	58.1*
COCc1ccc(C(=O)N2CCCC(Nc3ccc(C(C)C)cc3)C2)s1 (stereo not drawn)	72.4*	0.4	-0.1	-1.5	6.6	75.6*
COc1ccccc1S(=O)(=O)N[C@H]1CC[C@@H](CC(=O)NCc2cc(F)cc(F)c2)O[C@@H]1CO	.	.	.	0.5	.	.
O=S(=O)(Nc1c(S(=O)(=O)c2ccccc2)c2nc3ccccc3nc2n1C1CCCCC1)c1ccccc1	44.6*	48.0	-13.4	-2.9	-19.1	50.1*
CCS(=O)(=O)N1Cc2ccccc2CC1C(=O)Nc1nnc(SCc2c(Cl)cccc2Cl)s1 (stereo not drawn)	73.8*	8.0	3.8	-4.9	-7.5	64.0*
CCSc1nnc(-c2cc(Br)ccc2N=Cc2c(C)[nH]n(-c3ccccc3)c2=O)c(=O)[nH]1	15.7	20.1	1.6	-1.6	-13.4	.
CCOC(=O)c1sc2ccccc2c1OC(=O)c1ccccc1	11.4	-5.5	11.3	.	12.1	.
COc1cc2c(cc1NC(=O)COC(=O)[C@@H](NS(=O)(=O)c1cccc(Cl)c1)C(C)C)oc1ccccc12	47.0*	0.2	6.6	.	-2.2	62.6*
Cc1ccccc1OCC(=O)Nc1ccccc1N1CCCCC1	25.7	6.9	-2.0	.	2.1	.
COc1ccc(NC(=O)N(C)C[C@H]2OCCCC[C@H](C)Oc3ccc(NC(=O)C4CCCCC4)cc3C(=O)N([C@@H](C)CO)C[C@@H]2C)cc1	.	.	.	-1.6	.	.
O=C(O)c1ccc(N/N=C/c2ccc(OC(=O)c3ccccc3Cl)cc2)cc1	94.4*	-10.5	2.3	-1.4	-7.4	96.2*
N#Cc1ccc(OCc2nnc(SCC(=O)c3ccccc3)n2-c2ccccc2)cc1	46.1*	-1.4	12.4	.	30.7*	56.7*
Cc1sc(-n2c(C)cc(/C=C3\SC(=S)NC3=O)c2C)c(C#N)c1C	80.8*	14.8	15.4	.	-192.5	74.3*
O=C(COc1ccccc1[N+](=O)[O-])Nc1ccccc1N1CCCCC1	43.2*	-0.1	-6.2	.	6.6	73.5*
COc1cccc(C(=O)NC2CCN(CC(=O)NCc3ccccc3F)CC2)c1	-5.2	1.3	7.8	-1.3	-8.4	.
CC(=O)c1ccc(N2CCN(C(=O)c3ccc4c(=O)[nH]c5c(C(=O)NC6CCCC6)sc(=S)n5c4c3)CC2)cc1	.	.	.	2.3	.	.
